Test results reported in PubChem BioAssay (NCATS).
“And” between values parts separate entries of the source, which are not always exact repeats. Equal entries are not always repeated. Results filed as inconclusive are left out. Entries that show only a call come without a potency. Unmarked numbers belong to inactive results. The source made the active and inactive calls. Unless noted, calls follow the shape of the dose curve; as a rule, active = well fitted curve in the direction sought with a large enough effect; inconclusive = small, poorly fitted or top-dose-only effect, or another doubt; inactive = no such curve, though single readings can be large; an effect the other way counts as inactive or inconclusive.

Tests used:
[1] = biological target: Cellular tumor antigen p53 (Homo sapiens) (UniProt P04637); experiment: Primary qHTS for small molecule compounds that upregulate eGFP-tagged delta133p53alpha (in N-terminal) cells. (AID 2060322); details: NCI-H358 eGFP-delta133p53alpha fluorescence, 24 h; activation: active compounds read high; also: nearly all actives have a fitted effect of over 75% in size; also: potency is read from the fitted curve at half-maximal effect;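 as to activation: cells pre-induced with doxycycline then dosed without doxycycline; series mostly up to about 56 µM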
Chain of Cellular tumor antigen p53 (Homo sapiens) (P04637 whole entry, looked up): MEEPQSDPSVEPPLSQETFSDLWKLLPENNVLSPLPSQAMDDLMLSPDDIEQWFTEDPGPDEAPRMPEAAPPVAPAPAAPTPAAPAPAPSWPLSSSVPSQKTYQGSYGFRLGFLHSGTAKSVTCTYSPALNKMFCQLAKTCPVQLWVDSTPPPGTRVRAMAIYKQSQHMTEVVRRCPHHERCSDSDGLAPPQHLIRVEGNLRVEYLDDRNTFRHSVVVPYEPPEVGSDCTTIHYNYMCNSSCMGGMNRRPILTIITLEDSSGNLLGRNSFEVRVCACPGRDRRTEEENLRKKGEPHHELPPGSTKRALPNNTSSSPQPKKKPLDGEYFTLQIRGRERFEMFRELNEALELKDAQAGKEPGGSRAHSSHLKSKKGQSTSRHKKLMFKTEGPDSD
Procedure, shortened: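 NCI-H358 cells pre-induced 24 h with 10 ng/ml doxycycline for eGFP-delta133p53alpha, plated dox-free and exposed 24 h at 37C to titrated compounds. Fixed, Hoechst-stained; gated GFP peak intensity by laser scanning cytometry, normalized to DMSO (0%) and 57.5 uM 5-azacytidine (100%).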

[2] = biological target: Cellular tumor antigen p53 (Homo sapiens) (UniProt P04637); experiment: Primary qHTS for small molecule compounds that upregulate eGFP-tagged delta133p53alpha (in C-terminal) cells. (AID 2060324); also: potency is read from the fitted curve at half-maximal effect
Procedure, shortened: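 Readout: filtered GFP peak intensity of gated cells (laser scanning cytometer), normalized plate-wise to intraplate controls, DMSO wells = 0% activity. Cells: NCI-H358 D133p53a-eGFP, dox 100 ng/ml 24 h beforehand, then compound 24 h, 37 °C.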

[3] = biological target: Aldehyde dehydrogenase, mitochondrial (Homo sapiens) (UniProt P05091); experiment: qHTS for Inhibitors of the Aldehyde Dehydrogenase Family (ALDH2) Validation screens (AID 2061302; active = well fitted inhibition curve with a large enough effect; title and protocol of this record describe different tests)
[4] = biological target: Retinaldehyde dehydrogenase 3 (Homo sapiens) (UniProt P47895); experiment: qHTS for Inhibitors of the Aldehyde Dehydrogenase Family (ALDH1A3) Validation screen (AID 2061312); also: nearly all actives have a fitted effect of over 45% in size
[5] = BET inhibitor-based combinations targeting novel dependencies in MECOM-rearranged (r) AML: SET-2 cell line (AID 2202231); details: SET-2 AML cells viability, CellTiter-Glo luminescence, 48 h; viability: active compounds read low, concentration not given here; also: nearly all actives have a fitted effect of over 35% in size; also: potency is read from the fitted curve at half-maximal effect
Procedure, shortened: (§1)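 Here, 11-point titrations of each agent were applied to 500 seeded cells and incubated 48 hr; CellTiter-Glo signal, scaled against DMSO and empty wells, was integrated as AUC, then Z-scored within the individual line.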

[6] = BET inhibitor-based combinations targeting novel dependencies in MECOM-rearranged (r) AML: OCI-AML3 cell line (AID 2202232); details: Potency: OCI-AML3 viability; also: nearly all actives have a fitted effect of over 35% in size; also: potency is read from the fitted curve at half-maximal effect
Procedure, shortened: as §1

[7] = BET inhibitor-based combinations targeting novel dependencies in MECOM-rearranged (r) AML: HNT-34 cell line (AID 2202234); also: nearly all actives have a fitted effect of over 35% in size; also: potency is read from the fitted curve at half-maximal effect
Procedure, shortened: (§2)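 Normalized to DMSO and empty-well controls, the luminescence data from CellTiter-Glo after 48 hr drug exposure were fitted across 11 concentrations. Reported metrics are area under the dose-response curve and its Z-transformed form.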

[8] = BET inhibitor-based combinations targeting novel dependencies in MECOM-rearranged (r) AML: AML-191 cell line (AID 2202236; also: nearly all actives have a fitted effect of over 35% in size; also: potency is read from the fitted curve at half-maximal effect)
Procedure, shortened: as §1

[9] = BET inhibitor-based combinations targeting novel dependencies in MECOM-rearranged (r) AML: UCSD-AML1 cell line (AID 2202235); also: nearly all actives have a fitted effect of over 40% in size; also: potency is read from the fitted curve at half-maximal effect
Procedure, shortened: as §2

[10] = BET inhibitor-based combinations targeting novel dependencies in MECOM-rearranged (r) AML: AML-194 cell line (AID 2202237; also: nearly all actives have a fitted effect of over 40% in size; also: potency is read from the fitted curve at half-maximal effect)
Procedure, shortened: as §1

[11] = BET inhibitor-based combinations targeting novel dependencies in MECOM-rearranged (r) AML: MV-4-11 cell line (AID 2202233); also: nearly all actives have a fitted effect of over 45% in size; also: potency is read from the fitted curve at half-maximal effect
Procedure, shortened: as §2

Row | SMILES | activation [1] | Potency [2] | Potency [3] | Potency [4] | viability [5] | Potency [6] | Potency [7] | Potency [8] | Potency [9] | Potency [10] | Potency [11] | Potency [5] | Potency [1]
1 | CNC[C@H](O)c1ccc(O)c(O)c1 | 2.51% and 2.46% and 10.6% | inactive | inactive | inactive | 103% | inactive | inactive | inactive | – | – | – | – | –
2 | CN(C)c1nc(N(C)C)nc(N(C)C)n1 | -31.8% and -1.51% and -37.1% | inactive | inactive | inactive | 111% | – | inactive | inactive | inactive | inactive | – | – | –
3 | COc1cc(SC)ccc1C(=O)N1CCC(Cc2ccccc2)CC1 | 14.6% | inactive | inactive | inactive | 97% | inactive | – | inactive | inactive | inactive | 20.9 µM (active) | – | –
4 | CC(C)NCC(O)c1ccc(NS(C)(=O)=O)cc1 (configuration not stated) | -72.6% | inactive | inactive | inactive | 116% | inactive | inactive | – | inactive | inactive | inactive | – | –
5 | CC(C)NCC(O)COc1ccc(CCOCC2CC2)cc1 (configuration not stated) | -6.83% and 29.3% and -23.2% | inactive | inactive | inactive | 115% | – | – | inactive | inactive | inactive | inactive | – | –
6 | O=C(O)C1CCCN(CCC=C(c2ccccc2)c2ccccc2)C1 (configuration not stated) | -10.3% | inactive | inactive | inactive | 117% | inactive | inactive | inactive | inactive | inactive | – | – | –
7 | O=c1[nH]cc(F)c(=O)[nH]1 | -32.6% and 6.33% | inactive | inactive | inactive | – | – | – | – | – | – | 6.61 µM (active) | 10.5 µM (active) | –
8 | CN(C)C(=O)C(CCN1CCC(O)(c2ccc(Cl)cc2)CC1)(c1ccccc1)c1ccccc1 | 62.2% and -46.1% | inactive | inactive | inactive | – | – | 20.9 µM (active) | – | – | – | 20.9 µM (active) | 14.8 µM (active) | –
9 | CCOC(=O)C1=C(O)C(=O)N(Cc2ccccc2)C1 | -27.1% | inactive | inactive | inactive | 93.1% | inactive | inactive | inactive | inactive | inactive | – | – | –
10 | NC(=O)c1ncn([C@@H]2O[C@H](CO)[C@@H](O)[C@H]2O)c1O | -26.8% and 40.7% | inactive | inactive | inactive | 109% and 121% | inactive | inactive | inactive | inactive | inactive | – | – | –
11 | NC(=O)c1cnccn1 | -1.69% and -18.4% and -16.9% | inactive | inactive | inactive | 105% | inactive | inactive | inactive | – | inactive | – | – | –
12 | Clc1ccccc1C(c1ccccc1)(c1ccccc1)n1ccnc1 | -9.6% and -24.2% | inactive | inactive | inactive | – | 16.6 µM (active) | 18.6 µM (active) | 23.5 µM (active) | – | – | 18.6 µM (active) | 18.6 µM (active) | –
13 | O=c1c(-c2ccc(O)cc2)coc2cc(O)cc(O)c12 | -2.22% and -24.3% and -49.4% | inactive | inactive | inactive | – | – | 21.5 µM (active) | 42.8 µM (active) | – | – | 34 µM (active) | 42.8 µM (active) | –
14 | CC(C)Cc1ccc(C(C)C(=O)O)cc1 (configuration not stated) | 17.5% and 9.01% | inactive | inactive | inactive | 111% | – | – | inactive | inactive | inactive | inactive | – | –
15 | NCCCCNCCCN | -3.21% and -16.4% | inactive | inactive | inactive | – | – | 23.5 µM (active) | – | – | – | 10.5 µM (active) | 18.6 µM (active) | –
16 | Nc1nc2c(ncn2COCCO)c(=O)[nH]1 | 6.69% and 13.1% | inactive | inactive | inactive | 125% | inactive | inactive | inactive | inactive | inactive | inactive | – | –
17 | CC1COc2c(N3CCN(C)CC3)c(F)cc3c(=O)c(C(=O)O)cn1c23 (configuration not stated) | 11.7% and -7% and 13.8% | inactive | inactive | inactive | 102% | – | inactive | inactive | inactive | – | inactive | – | –

Row | SMILES | activation [1] | Potency [2] | Potency [3] | Potency [4] | viability [5] | Potency [6] | Potency [7] | Potency [8] | Potency [9] | Potency [10] | Potency [11] | Potency [5] | Potency [1]
18 | NCCc1ccc(O)c(O)c1 | -4.36% and 11.8% | inactive | inactive | inactive | 112% | – | – | inactive | inactive | inactive | 18.6 µM (active) | – | –
19 | NCCS(=O)(=O)O | -4.87% and 12% | inactive | inactive | inactive | 125% | inactive | inactive | inactive | – | inactive | – | – | –
20 | CN1CCC(=C2c3ccccc3CC(=O)c3sccc32)CC1 | 59.8% and 8.47% and -42.7% | inactive | inactive | inactive | 112% | 18.6 µM (active) | – | – | inactive | inactive | – | – | –
21 | CNC[C@H](O)c1cccc(O)c1 | -9.21% and 8.41% and -4.95% | inactive | inactive | inactive | 112% | inactive | inactive | – | inactive | inactive | – | – | –
22 | COc1ccc([C@@H]2Sc3ccccc3N(CCN(C)C)C(=O)[C@@H]2OC(C)=O)cc1 | 17.5% and -3.98% | inactive | inactive | inactive | 101% | inactive | inactive | inactive | inactive | inactive | inactive | – | –
23 | CC(C)(C)NCC(O)c1ccc(O)c(CO)c1 (configuration not stated) | -7.9% and 9.21% and -24.1% | inactive | inactive | inactive | 115% | inactive | inactive | inactive | inactive | inactive | – | – | –
24 | Cc1ccc(N(CC2=NCCN2)c2cccc(O)c2)cc1 | -15.3% and 15.9% | inactive | inactive | inactive | 97.5% | – | – | – | 23.5 µM (active) | – | 26.3 µM (active) | – | –
25 | Clc1ccc(C(c2ccccc2Cl)C(Cl)Cl)cc1 (configuration not stated) | 18.6% and -1.36% and 29.2% | inactive | inactive | inactive | 70.3% | inactive | – | – | inactive | inactive | – | – | –
26 | NC(=O)c1ncn([C@@H]2O[C@H](CO)[C@@H](O)[C@H]2O)n1 | 6.69% and -41.3% | inactive | inactive | inactive | – | – | 16.6 µM (active) | – | 18.6 µM (active) | – | 23.5 µM (active) | 20.9 µM (active) | –
27 | c1ccc([C@H]2CN3CCSC3=N2)cc1 | 15.3% and -0.374% | inactive | inactive | inactive | 112% | – | inactive | inactive | inactive | inactive | inactive | – | –
28 | Cc1cnc(NC(=O)C2=C(O)c3ccccc3S(=O)(=O)N2C)s1 | -27.7% and -26.4% and -6.82% | inactive | inactive | inactive | 110% and 107% and 111% | inactive | inactive | inactive | inactive | inactive | – | – | –
29 | O=C1N(c2ccccc2)c2ccccc2C1(Cc1ccncc1)Cc1ccncc1 | 10.9% and -8.78% and -29% | inactive | inactive | inactive | 104% | – | – | inactive | inactive | – | inactive | – | –
30 | CN[C@H](CC(C)C)C(=O)N[C@H]1C(=O)N[C@@H](CC(N)=O)C(=O)N[C@H]2C(=O)N[C@H]3C(=O)N[C@H](C(=O)N[C@H](C(=O)O)c4cc(O)cc(O)c4-c4cc3ccc4O)[C@H](O)c3ccc(c(Cl)c3)Oc3cc2cc(c3O[C@@H]2O[C@H](CO)[C@@H](O)[C@H](O)[C@H]2O[C@H]2C[C@](C)(N)[C@H](O)[C@H](C)O2)Oc2ccc(cc2Cl)[C@H]1O | -2.02% | inactive | inactive | inactive | 117% | – | inactive | inactive | inactive | inactive | inactive | – | –
31 | Cc1cc(Cl)ccc1OCCCC(=O)NO | 35.3% and -37.1% and -6.7% | inactive | inactive | inactive | – | – | 1.48 µM (active) | 3.72 µM (active) | 3.72 µM (active) | 4.17 µM (active) | 18.6 µM (active) | 1.32 µM (active) | –
32 | CCN(CC)CCNC(=O)c1c(C)[nH]c(/C=C2\C(=O)Nc3ccc(F)cc32)c1C | – | 6.75 µM (active) | inactive | inactive | – | 5.9 µM (active) | 1.86 µM (active) | 3.72 µM (active) | 3.72 µM (active) | 4.68 µM (active) | – | 16.6 µM (active) | 4.9 µM (active) and 26.9 µM (active)
33 | Cc1cnc(C(=O)NCCc2ccc(S(=O)(=O)NC(=O)NC3CCCCC3)cc2)cn1 | -31.3% and -14.1% and 0.362% | inactive | inactive | inactive | 105% | inactive | inactive | inactive | – | inactive | inactive | – | –
34 | Cc1cc(C)c(/C=C2\C(=O)Nc3ccccc32)[nH]1 | -35.1% | 30.1 µM (active) | inactive | inactive | 96.4% | – | 0.296 µM (active) | 11.8 µM (active) | inactive | – | 0.742 µM (active) | – | –
